{"source": "PubChem BioAssay (EPA / NIEHS)", "note": "Several values for one entry are separate records, joined by “and”; a condition that tells them apart may be missing. Identical values can stand only once. Activity calls are given as the source filed them. Rule for the calls: active = hit-call score of the fitted dose curve at least 0.9, where 1 is the maximum; inactive = score below 0.9.", "data": [{"read-out": "TIMP metallopeptidase inhibitor 1 (TIMP1), TIMP1 (gene 7076)", "test": "BSK_MyoF_TIMP1: BioMAP Diversity Plus: MyoF Assay for TIMP metallopeptidase inhibitor 1 (TIMP1) Biomarker Activity (AID 2284269)", "details": "primary human lung fibroblasts", "method": "BSK_MyoF is a cell-based, multiplexed-readout assay that uses lung fibroblasts, […], with measurements taken at 24 hours after chemical dosing in a microplate: 96-well plate.BSK_MyoF_TIMP1 is an assay component measured in the BSK_MyoF assay. It measures TIMP-1 antibody related to regulation of gene expression using ELISA technology.Data from the assay component BSK_MyoF_TIMP1 was analyzed at the endpoint, BSK_MyoF_TIMP1, in the positive analysis fitting direction relative to DMSO as the negative control and baseline of activity. Using a type of binding reporter, gain or loss-of-signal activity can be used to understand protein changes. To generalize the intended target to other relatable targets, this assay endpoint is annotated to the 'protease' intended target family, where the subfamily is 'matrix metalloproteinase'.\nThe levels of cell surface (or secreted, indicated by the prefix \"s\") biomarker endpoints were measured by ELISA. Overt cytotoxicity to cells in confluent adherent cultures (all systems other than the BT system) was assessed by measuring total protein levels using sulforhodamine B (SRB) staining in parallel cultures at the time of biomarker measurements, indicated as SRB endpoints. For proliferation assays for adherent cell types, individual cell types are cultured at sub-confluence and relative cell numbers quantified by SRB staining at time points optimized for each system (48 h: 3C and CASM3C systems; 72 h: BT and HDF3CGF systems; 96 h: SAg system). SRB was performed by staining cells with 0.1% SRB after fixation with 10% TCA and reading wells at 560 nm.Viability and proliferation of PBMC (T cells) was quantified by Alamar Blue reduction for the SAg and BT systems. For PBMC viability (referred to as PBMC Cytotoxicity within the assay endpoint names), cells were plated (75,000/well in a 96-well plate) and then chemical samples added for 1 h before addition of activators, SEB and TSST-1 (20 ng/mL final concentration each). Cells were incubated for 90 h. Then, Alamar Blue (20 uL/well) (Invitrogen, Cat DAL1100) was added for 6 h, and the plates were read with a fluorescence microplate reader at 546/580 nm (excitation/emission). For PBMC proliferation, cells were plated and activated as above but incubated for only 16 h prior to addition of Alamar Blue. Plates were read after 6 h.", "values": [{"smiles": "COP(=S)(OC)Oc1ccc(S(=O)(=O)N(C)C)cc1", "outcome": "inactive"}, {"smiles": "Oc1ccc(-c2ccccc2)cc1", "outcome": "inactive"}, {"smiles": "Nc1cccc2ccccc12", "outcome": "inactive"}, {"smiles": "ClC(Cl)=C(Cl)C(Cl)=C(Cl)Cl", "outcome": "inactive"}, {"smiles": "Nc1ccc(-c2ccc(N)c(Cl)c2)cc1Cl", "outcome": "inactive"}, {"smiles": "O=C(O)C(F)(F)C(F)(F)C(F)(F)C(F)(F)C(F)(F)C(F)(F)C(F)(F)C(F)(F)C(F)(F)C(F)(F)F", "AC50": "4.33 µM (active) and 5.2 µM (active)"}, {"smiles": "CCOP(=S)(OCC)SCCS(=O)(=O)CC", "outcome": "inactive"}, {"smiles": "CCOP(=S)(OCC)Oc1ccc(S(C)=O)cc1", "note": "(stereo unspecified)", "outcome": "inactive"}, {"smiles": "O=C(O)C(F)(F)C(F)(F)C(F)(F)C(F)(F)C(F)(F)C(F)(F)F", "outcome": "inactive"}, {"smiles": "CC(=O)C(Cl)C(=O)N(C)C", "note": "(stereo unspecified)", "outcome": "inactive"}, {"smiles": "O=[N+]([O-])c1ccc2c3c(cccc13)CC2", "outcome": "inactive"}, {"smiles": "CCSC(C)CC1CC(=O)C(C(CC)=NOC/C=C/Cl)=C(O)C1", "note": "(stereo unspecified)", "outcome": "inactive"}, {"smiles": "CCNc1nc(NC(C)(C)C)nc(SC)n1", "outcome": "inactive"}, {"smiles": "CC(C)CCCCCCOC(=O)c1ccccc1C(=O)OCCCCCCC(C)C", "outcome": "inactive"}, {"smiles": "NC(=S)Nc1ccccc1", "outcome": "inactive"}, {"smiles": "COC(=O)c1sccc1S(=O)(=O)NC(=O)Nc1nc(C)nc(OC)n1", "outcome": "inactive"}, {"smiles": "O=S(=O)(c1ccc(Cl)cc1)c1ccc(Cl)cc1", "outcome": "inactive"}, {"smiles": "CC(C)c1ccc(CO)cc1", "outcome": "inactive"}, {"smiles": "Oc1c(I)cc(I)cc1I", "outcome": "inactive"}, {"smiles": "COP(=S)(OC)Oc1cc(Cl)c(Cl)cc1Cl", "outcome": "inactive"}, {"smiles": "CC1(C)Cc2cccc(O)c2O1", "outcome": "inactive"}, {"smiles": "O=C(OC1CCCCC1)c1ccccc1C(=O)OC1CCCCC1", "AC50": "25.7 µM (active)"}, {"smiles": "O=C(O)CCC(F)(C(F)(F)F)C(F)(F)F", "outcome": "inactive"}, {"smiles": "ClC1=C(Cl)[C@]2(Cl)[C@H]3[C@H]([C@H]4C=C[C@H]3C4)[C@@]1(Cl)C2(Cl)Cl", "outcome": "inactive"}, {"smiles": "Nc1ncc([N+](=O)[O-])s1", "outcome": "inactive"}, {"smiles": "COP(=S)(OC)Oc1c(Cl)cc(C)cc1Cl", "outcome": "inactive"}, {"smiles": "COC[C@H](C)N(C(=O)CCl)c1c(C)csc1C", "outcome": "inactive"}, {"smiles": "OCc1ccco1", "outcome": "inactive"}, {"smiles": "BrCCBr", "outcome": "inactive"}, {"smiles": "CCOC(=O)/C=C(C)/C=C/C[C@@H](C)CCCC(C)C", "AC50": "29.8 µM (active)"}, {"smiles": "O=Cc1cccc(Oc2ccccc2)c1", "outcome": "inactive"}, {"smiles": "COc1cc(OC)nc(NC(=O)NS(=O)(=O)c2ncccc2C(=O)N(C)C)n1", "outcome": "inactive"}, {"smiles": "C(=NC1CCCCC1)=NC1CCCCC1", "AC50": "6.97 µM (active)"}, {"smiles": "CCCCCCCCC(=O)NCc1ccc(O)c(OC)c1", "outcome": "inactive"}, {"smiles": "COP(=S)(OC)Oc1ccc(Sc2ccc(OP(=S)(OC)OC)cc2)cc1", "outcome": "inactive"}, {"smiles": "CCCCC(CC)CO[N+](=O)[O-]", "note": "(stereo unspecified)", "outcome": "inactive"}]}]}
